The sample as a whole holds a higher share of hits than the screen did.
NOMO-1 viab = STK33 inhibitor candidate reducing NOMO-1 cell viability | inhibition, % (no concentration beside the values) | AID 2330 | NOMO-1 AML viability, CellTiter-Glo luminescence, 72 h | 7.5% of 37,000 active; in the data active means inhibition above about 80%; inconclusive means no clear call, values can overlap the other calls
U2OS ROS induce = cancer cell ROS induction; U2OS ROS induction, H2DCF-DA fluorescence; ROS induction (% of piperlongumine), % at 10 µM; 2% of 46,000 active; AID 624156; in the data active means ROS induction above about 79%, passing the limit was not always enough; inconclusive means no clear call, values can overlap the other calls
A number is an active result; n = inactive; u = inconclusive; x = no result shown.

SMILES	NOMO-1 viab	U2OS ROS induce
C[C@@H]1CN([C@@H](C)CO)C(=O)c2cccc(NC(=O)Nc3ccc(F)cc3)c2O[C@@H]1CN(C)Cc1ccc(C(=O)Nc2ccccc2N)cc1	140	n
CNC[C@H]1OCCCC[C@@H](C)Oc2ccc(NS(=O)(=O)c3ccc(OC)cc3)cc2C(=O)N([C@H](C)CO)C[C@@H]1C	n	n
Cc1c(C(=O)CSc2n[nH]c(=O)n2C2CC2)sc2ccc(Cl)cc12	x	n
O=C(Nc1ccc(I)cc1C(=O)NCC1CCCO1)c1cccnc1 (stereo not drawn)	n	x
C[C@@H]1CN([C@H](C)CO)C(=O)c2cc(N(C)C)ccc2O[C@H]1CN(C)Cc1ccc(-c2ccccc2)cc1	n	n
Cc1ccc2nc(-c3cccc(NC(=O)COc4ccc([N+](=O)[O-])cc4)c3)oc2c1	n	n
C[C@H](CO)N1C[C@H](C)[C@@H](CN(C)S(=O)(=O)c2cccs2)Oc2ccc(NC(=O)Nc3ccc(C(F)(F)F)cc3)cc2C1=O	92.0	n
C[C@H]1CN([C@@H](C)CO)C(=O)Cc2cc(NC(=O)Nc3ccc(C(F)(F)F)cc3)ccc2O[C@@H]1CN(C)S(=O)(=O)c1ccc(F)cc1	n	n
C[C@H](CO)N1C[C@H](C)[C@@H](CN(C)Cc2ccc(-c3ccccc3)cc2)Oc2ccc(NC(=O)C3CCCCC3)cc2C1=O	n	104
Cc1c(/C=C/c2ccc(Cl)cc2Cl)c(=O)n(-c2ccccc2)n1C	n	n
COc1ccc(NC(=O)Nc2ccc3c(c2)CC(=O)N([C@H](C)CO)C[C@H](C)[C@H](CN(C)Cc2ccc4c(c2)OCO4)O3)cc1	n	n
C[C@@H]1CN([C@@H](C)CO)C(=O)c2cccc(NC(=O)Nc3ccc(F)cc3)c2O[C@@H]1CN(C)S(=O)(=O)c1cn(C)cn1	n	n
Cc1cc(Sc2nnc(/N=C/N(C)C)s2)c2ccccc2n1	x	192.3
CC1(C)CC[C@@]2(C(=O)O)C(C1)C1=CCC3[C@@]4(C)CC[C@H](O[C@@H]5O[C@H](C(=O)O)[C@@H](O[C@@H]6OC[C@@H](O)[C@H](O)[C@H]6O)[C@H](O)[C@H]5O)C(C)(C)C4CC[C@@]3(C)[C@]1(C)C[C@H]2O (stereo partly drawn)	x	n
C[C@H]1CN([C@@H](C)CO)C(=O)Cc2cc(NS(=O)(=O)c3cn(C)cn3)ccc2O[C@@H]1CN(C)C	n	n
C[C@H](CO)N1C[C@H](C)[C@@H](CN(C)Cc2ccc(C(=O)O)cc2)Oc2c(NC(=O)Nc3ccccc3)cccc2C1=O	n	n
C[C@H]1CN([C@@H](C)CO)C(=O)c2cc(N(C)C)ccc2O[C@H]1CN(C)C(=O)Nc1ccc(F)cc1	n	n
C[C@@H]1CCCCO[C@H](CN(C)Cc2ccccc2)[C@@H](C)CN([C@H](C)CO)C(=O)c2cc(NC(=O)Nc3ccc(C(F)(F)F)cc3)ccc2O1	104	n
CCOC(=O)CNc1n[nH]c(=O)[nH]c1=O	n	n
CCOc1ccc(N2C(=O)CC(SCc3nc4ccccc4[nH]3)C2=O)cc1 (stereo not drawn)	n	x
C[C@H](CO)N1C[C@H](C)[C@H](CN(C)Cc2ccc(Cl)c(Cl)c2)Oc2ccc(NC(=O)CCC(F)(F)F)cc2CC1=O	n	151
COc1ccc(S(=O)(=O)N(C)C[C@H]2Oc3c(NC(=O)C4CCOCC4)cccc3C(=O)N([C@H](C)CO)C[C@@H]2C)cc1	n	n
Cc1ccc(Nc2nc(N)nc(COc3cccc4cccnc34)n2)cc1	111	n
C[C@H]1CN([C@@H](C)CO)C(=O)c2cc(NS(=O)(=O)c3ccc(F)cc3)ccc2O[C@H]1CN(C)Cc1ccc(C(=O)Nc2ccccc2N)cc1	u	n
C[C@@H]1CN([C@H](C)CO)C(=O)c2cc(NC(=O)Nc3ccc(C(F)(F)F)cc3)ccc2O[C@@H]1CN(C)C(=O)Nc1ccc(F)cc1	84	n
SMILES	NOMO-1 viab	U2OS ROS induce
Cc1cc2c(cc3c(=O)n(CC(=O)NCCN4CCOCC4)ncn32)s1	x	n
O=C(c1sc(N2CCOCC2)nc1-c1ccccc1)c1c[nH]c2ccccc12	x	n
Cc1noc(C)c1NC(=O)N(C)C[C@H]1Oc2ccc(NC(=O)NC3CCCCC3)cc2CC(=O)N([C@@H](C)CO)C[C@@H]1C	n	104
C[C@H]1CN([C@@H](C)CO)C(=O)Cc2cc(NS(=O)(=O)c3ccccc3)ccc2O[C@H]1CN(C)S(=O)(=O)c1cccs1	n	n
CC(C)NC(=O)Nc1ccc2c(c1)CC(=O)N([C@H](C)CO)C[C@H](C)[C@H](CN(C)CC1CCCCC1)O2	n	n
CC(C)NC(=O)N(C)C[C@H]1Oc2ccc(NC(=O)Nc3ccc(C(F)(F)F)cc3)cc2CC(=O)N([C@H](C)CO)C[C@H]1C	u	n
O=C(NCCCN1CCOCC1)c1cccc([N+](=O)[O-])c1	n	x
O[C@H]1C=C2CCN3Cc4cc5c(cc4C(C23)[C@@H]1O)OCO5 (stereo partly drawn)	110	n
Cc1noc(C)c1NC(=O)Nc1ccc2c(c1)CC(=O)N([C@@H](C)CO)C[C@H](C)[C@H](CN(C)Cc1ccc(Oc3ccccc3)cc1)O2	100	n
C=CCOc1ccccc1/C=N/NC(=O)c1cccc(C(=O)NO)c1	x	n
COc1ccc(OCc2nnc3n2N=C(c2ccc(OC)c(OC)c2)C(c2ccccc2)S3)cc1 (stereo not drawn)	n	99
COc1ccc(CC(=O)Nc2ccc(NC(=O)c3ccco3)cc2)cc1OC	114	n
C[C@@H]1CN([C@@H](C)CO)C(=O)c2cc(NC(=O)C3CCCCC3)ccc2O[C@@H]1CN(C)Cc1ccc(C(=O)Nc2ccccc2N)cc1	108.9	n
O=c1[nH]cnc2c1cnn2-c1ccccc1	x	n
CCc1ccc(N=Cc2c(O)[nH]c(=S)[nH]c2=O)cc1	x	n
COCCN1C(=O)/C(=C/c2cn(CC(=O)OC)c3ccccc23)C(=O)N(c2ccccc2)C1=O	n	93
C[C@H](CO)N1C[C@H](C)[C@H](CN(C)Cc2ccc(-c3ccccc3)cc2)Oc2ccc(NC(=O)Nc3ccc(C(F)(F)F)cc3)cc2C1=O	92.0	u
C/C=C(/C)C(=O)O[C@H]1C=C(CO)C(=O)[C@H](OC(=O)/C(C)=C/CO)[C@H]1C(C)C	122	87
Cc1noc(C)c1CSc1nc2[nH]ncc2c(=O)n1-c1ccccc1	108	x
C[C@H]1CN([C@@H](C)CO)C(=O)c2cc(NC(=O)Nc3ccc(C(F)(F)F)cc3)ccc2O[C@H]1CN(C)Cc1ccc(-c2ccccc2)cc1	116.8	n
CC1=C[C@@H](O)[C@H]2C(C)(C)CCC[C@]2(C)[C@@]1(O)CO	x	n
Cn1c(=S)[nH]c2sc3c(c2c1=O)CCC(C(C)(C)C)C3 (stereo not drawn)	123.2	n
COc1cccc(NC(=O)CCc2nc(-c3ccc(C)cc3)no2)c1	n	x
CCC1(C)Cc2nc3nc(SCC(=O)c4ccc(Br)cc4)n(-c4ccccc4)c(=O)c3cc2CO1 (stereo not drawn)	n	n
N#CC(CC(=O)c1ccccc1)c1ccccc1 (stereo not drawn)	x	n

Compound activity from PubChem BioAssay.
